Here are results for 7 compounds from PubChem BioAssay (NCATS).

Values joined by “and” are separate entries in the source; they are usually repeats but may differ in a detail not shown here. Identical values can stand only once. Records with an inconclusive call do not appear. A structure can be active in one record and inactive in another. Active and inactive are the calls of the source. Calls follow the shape of the dose curve; as a rule, active = well fitted curve in the direction sought with a large enough effect; inconclusive = small, poorly fitted or top-dose-only effect, or another doubt; inactive = no such curve, though single readings can be large; an effect the other way counts as inactive or inconclusive.

One assay concerns MKL-1. The assay can be described thus: qHTS assay to identify novel small-molecules to repurpose for Merkel cell carcinoma treatment (AID 1296009). Also: nearly all actives have a fitted effect of over 60% in size. The note with it: MCC and control cell lines, CellTiter-Glo viability, 72 h; series mostly up to 46 µM. An outline of the steps: (§1)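 Cells exposed to NPC (8-point) and MIPE (11-point) compound dilutions for 72 hr at 37 degree celsius; viability read by CellTiter-Glo luminescence, normalized to no-cell and DMSO in-plate controls.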
On the technique in general: qHTS replaces the single test concentration by a dilution series.

The subject of the next assay is MKL-2. Described as above. The settings on record: MCC and control cell lines, CellTiter-Glo viability, 72 h; series mostly up to 46 µM. Put shortly:
as §1
(Cellular ATP, detected with luciferase, serves as a proxy for viable cell number.)

The next assay relates to UISO. The description is as above. The settings on record: MCC and control cell lines, CellTiter-Glo viability, 72 h; series mostly up to 46 µM. Put shortly: as §1
In a further assay the test system is WaGa. The assay is described as above. The settings on record: MCC and control cell lines, CellTiter-Glo viability, 72 h; series mostly up to 46 µM. Put shortly: as §1
A further assay concerns C33A. The assay can be described thus: Primary qHTS to identify gynecologic anti-cancer compounds using libraries of approved drugs and bioactive compounds (AID 1345084). Also: nearly all actives have a fitted effect of over 55% in size. The settings on record: Gynecologic cancer cell panel viability, ATPlite luminescence, 48 h; series mostly up to 57.5 µM. Put shortly:
(§2)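 48 h compound exposure at 37 C, 5% CO2; five-point qHTS. ATPlite luminescence readout of cell ATP.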

For a further assay, the system named is CAOV3. The assay is described as above. The note with it: Gynecologic cancer cell panel viability, ATPlite luminescence, 48 h; series mostly up to 57.5 µM. Put shortly:
as §2

For another assay, the system named is CASKI. The description is as above. The note with it: Gynecologic cancer cell panel viability, ATPlite luminescence, 48 h; series mostly up to 57.5 µM. Put shortly:
as §2

In another assay the test system is Es-2. Described as above. The settings on record: Gynecologic cancer cell panel viability, ATPlite luminescence, 48 h; series mostly up to 57.5 µM. Put shortly: as §2
The test system of a further assay is HeLa. The description is as above. The settings on record: Gynecologic cancer cell panel viability, ATPlite luminescence, 48 h; series mostly up to 57.5 µM. Put shortly: as §2
In another assay the test system is Hek293T. The assay is described as above. The note with it: Gynecologic cancer cell panel viability, ATPlite luminescence, 48 h, control line for the selectivity index; series mostly up to 57.5 µM. An outline of the steps:
as §2

The test system of the next assay is JEG-3. The assay is described as above. The note with it: Gynecologic cancer cell panel viability, ATPlite luminescence, 48 h; series mostly up to 57.5 µM. An outline of the steps: as §2
The next assay concerns OV90. Described as above. The note with it: Gynecologic cancer cell panel viability, ATPlite luminescence, 48 h; series mostly up to 57.5 µM. An outline of the steps:
as §2

For the next assay, the system named is PA-1. The assay is described as above. The settings on record: Gynecologic cancer cell panel viability, ATPlite luminescence, 48 h; series mostly up to 57.5 µM. An outline of the steps:
as §2

A further assay has as its system SKOV3. The description is as above. The settings on record: Gynecologic cancer cell panel viability, ATPlite luminescence, 48 h; series mostly up to 57.5 µM. Put shortly:
as §2

Another assay concerns Tov-21-G. The description is as above. The note with it: Gynecologic cancer cell panel viability, ATPlite luminescence, 48 h; series mostly up to 57.5 µM. Put shortly: as §2
The subject of another assay is Tov112D. The description is as above. The settings on record: Gynecologic cancer cell panel viability, ATPlite luminescence, 48 h; series mostly up to 57.5 µM. An outline of the steps:
as §2

Assay [1] in a line: Drug repurposing screens with cells derived from glioblastoma tumor samples (AID 1345199). Also: nearly all actives have a fitted effect of over 40% in size. As to activity, negative = cell killing: % is scaled to controls: 0 for no effect and ±100 for the full control effect. The note with it: GBM patient neurospheres viability, ATP luminescence, 48 h. Put shortly:
(§3)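 Four patient lines of CD133+ GBM neurospheres were screened at several concentrations; hits were retested in those lines plus three slower-growing GBM lines, using 48-hour treatment and ATP-based viability.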

In another assay the test system is astro. The assay is described as above. The settings on record: viability, ATP luminescence, 48 h; series mostly up to 45.9 µM. Put shortly:
as §3

Assay [2] can be described thus: qHTS assay to identify inhibitors of the type 1 interferon - major histocompatibility complex class I in skeletal muscle: Counter screen cell viability and HiBit confirmation (AID 1347412). Also: nearly all actives have a fitted effect of over 60% in size. The settings on record: iHSKM muscle cells + IFN-b, HiBiT or CellTiter-Glo, 24 h. An outline of the steps: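 Myoblasts (C25cl48, HLA-B HiBiT) seeded in medium without dexamethasone, IFN-b 4 ng/ml added except unstimulated columns; 1 hr later compounds pinned (12-pt 1:3, top 46 uM final). Incubated 24 hrs, lysed 10 min, luminescence measured.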

In another assay the test system is NIH3T3. The assay can be described thus: qHTS assay to identify novel small-molecules to repurpose for Merkel cell carcinoma treatment (AID 1296009). Also: nearly all actives have a fitted effect of over 60% in size. The settings on record: MCC and control cell lines, CellTiter-Glo viability, 72 h; at 44.8 µM (top of the series) unless noted. Put shortly: as §1
Where [3] appears, read: at 45.9 µM (top of the series), tumour line B.
Potency is read from the fitted curve at half-maximal effect.

On to `Cc1c(OCC(F)(F)F)ccnc1CS(=O)c1nc2ccccc2[nH]1` (centres undefined), for which the Potency entry in the assay on MKL-1, with MKL-2, in the assay on UISO, with WaGa, in the assay with C33A and in the assay on CAOV3 was “inactive” throughout. Besides, the Potency entry in the assay with CASKI, in the assay on Es-2, in the assay with HeLa, with Hek293T, in the assay on JEG-3 and in the assay on OV90 was “inactive” each time. The Potency result in the assay with PA-1, in the assay on SKOV3, with Tov-21-G, in the assay on Tov112D and in the assay on astro was “inactive” each time. In addition, in assay [1] (setting [3]), the activity, negative = cell killing was -26% (inactive). Besides, in [1] (tumour line A), the Potency was 10 µM (active).
As for `Cc1cc(=O)oc2cc(O)ccc12`, the Potency result in the assay with MKL-1, with MKL-2, in the assay on UISO, in the assay on WaGa, in the assay with C33A and in the assay on CAOV3 was “inactive” in each case. Moreover, the Potency result in the assay with CASKI, in the assay with Es-2, in the assay on HeLa, in the assay on Hek293T, in the assay on JEG-3 and with OV90 was “inactive” in each case. Further, the Potency entry in the assay with PA-1, with Tov-21-G, in the assay on Tov112D and in the assay with astro was “inactive” throughout. Further, the activity, negative = cell killing in assay [1] (at 20 µM (top of the series), tumour line C) is -8.91% (inactive); in assay [1] (at 21.2 µM (top of the series), tumour line B) it was -9.65% (inactive); in assay [1] (at 21.2 µM (top of the series), tumour line D) it was -8.02% (inactive).
`CN(C)c1ccc2nc3ccc(=[N+](C)C)cc-3sc2c1`: the Potency is 2.35 µM (active) and 841 nM (active) with MKL-1; 4.69 µM (active) and 2.66 µM (active) in the assay on MKL-2; 3.32 µM (active) and 2.37 µM (active) with UISO; 1.87 µM (active) and 1.19 µM (active) in the assay with WaGa; 1.12 µM (active) with C33A; 3.98 µM (active) in the assay on CAOV3. For the same compound, the Potency is 7.08 µM (active) in the assay with CASKI; 1.78 µM (active) with Es-2; 14.1 µM (active) in the assay on Hek293T; 2 µM (active) with JEG-3; 12.6 µM (active) in the assay with OV90; 0.891 µM (active) with PA-1. For the same compound, the Potency in the assay with Tov-21-G was 10 µM (active); in the assay on Tov112D, 6.31 µM (active); in the assay with astro, 5.01 µM (active); in assay [2] (Viability), 15.7 µM (active).
Consider `O=c1ccc2ccc(O)c(O)c2o1`, for which the Potency result with UISO is “inactive”.
Consider `COc1cc(C(C)=O)ccc1OCCCN1CCC(c2noc3cc(F)ccc23)CC1`, for which the Potency entry in the assay on MKL-1, in the assay on UISO, in the assay on WaGa, in the assay with C33A, in the assay on CAOV3 and with CASKI was “inactive” in each case. Further, the Potency result in the assay on Es-2, in the assay on HeLa, with JEG-3, with PA-1, in the assay with Tov-21-G and in the assay on Tov112D was “inactive” in each case. Moreover, the Potency result in the assay on astro is “inactive”. For the same compound, in the assay on NIH3T3, the compound was classed as inactive.
As for `COc1cc(Nc2c(C#N)cnc3cc(OCCCN4CCN(C)CC4)c(OC)cc23)c(Cl)cc1Cl`, the Potency is 8.41 µM (active) and inactive with MKL-1; 29.9 µM (active) and inactive in the assay with WaGa; 14.1 µM (active) in the assay with C33A; 6.31 µM (active) with CAOV3; 6.31 µM (active) and 14.1 µM (active) in the assay with Es-2; 25.1 µM (active) and inactive in the assay with HeLa. Moreover, the Potency with PA-1 was 11.2 µM (active); in the assay on SKOV3, 10 µM (active); in [2] (HiBiT), 11.1 µM (active); in assay [2] (Viability), 24.9 µM (active). Moreover, in the assay on MKL-2, the Potency result was “inactive”.
As for `Cc1ccc(C(=O)c2cc(O)c(O)c([N+](=O)[O-])c2)cc1`, the Potency entry with MKL-1, in the assay on UISO, in the assay with WaGa, in the assay on C33A, in the assay on CAOV3 and with CASKI was “inactive” throughout. For the same compound, the Potency entry in the assay with Es-2, in the assay with Hek293T, in the assay with JEG-3, in the assay on OV90, with SKOV3 and in the assay on Tov-21-G was “inactive” each time. Also, the Potency entry in the assay on Tov112D is “inactive”. In addition, in assay [1] (setting [3]), the activity, negative = cell killing is -17.5% (inactive).
